# Test results taken from PubChem BioAssay AID926 (National Center for Advancing Translational Sciences (NCATS), 2007).
# Where “and” joins values, the source holds several entries; their conditions need not be identical. Equal entries are not always repeated. The campaign covered roughly 73,000 compounds. About 350 (0.48%) were called active. About 17% were inconclusive and are not listed. Calls come from the whole dose curve; as a rule, active = well fitted activation curve with a large enough effect in the main read-out, with a control signal flat (not every such curve was filed as active); inconclusive = small, poorly fitted or top-dose-only effect, or a change in a side signal; inactive = no such curve, though single readings can be large or run the other way; reference of the percent scale not stated here. Only a selection was taken, and actives are over-represented in it overall.
# Assays:
# [1] = qHTS Assay for Agonists of the Thyroid Stimulating Hormone Receptor; conditions: HEK293-CNG-TSHR cells, membrane potential dye, cAMP; measured here: parental cells max response
# From the text: (§1) NIH Chemical Genomics Center [NCGC]
# (§2) NIH Molecular Libraries Screening Centers Network [MLSCN]
# (§3) PI Name: Dr. Marvin Gershengorn, NIH
# (§4) Thyroid Stimulating Hormone Receptor
# (§5) TSH is an alpha/beta heterodimeric glycoprotein hormone secreted from the anterior pituitary gland which belongs to the glycoprotein hormone family. The actions of TSH are mediated by a seven-transmembrane receptor, which upon TSH binding couples preferentially to the G-alpha (s) protein (Gs), resulting in activation of adenylate cyclase and increase in cyclic adenosine 3', 5' monophosphate (cAMP). The TSH receptor (THSR) is mainly expressed in thyroid follicular cells and regulates their growth and function. Recombinant TSH is used to activate TSHR in patients with thyroid cancer receiving thyroid hormone suppression therapy and to screen for residual tumor after surgery, but it is expensive and must be administered intramuscularly. An orally active small molecule TSHR agonist would serve as an invaluable research tool for studying TSHR pharmacology and physiology, and would have multiple advantages in therapeutic settings. However, no selective small molecule agonist of the TSH receptor exists, and no small molecule screen for TSHR agonists has ever been reported.
# (§6) This cell based assay utilized a cyclic nucleotide gated ion channel (CNG) as a biosensor for cAMP induction by potential TSHR agonists.
# (§7) HEK 293 cells stably expressing the TSHR as well as a modified CNG were purchased from BD biosciences. Stimulation of cAMP production causes the CNG to open and subsequent membrane depolarization to occur. A fluorescent membrane potential dye (BD biosciences) was utilized to detect cAMP stimulation in TSHR cells.
# (§8) The cells were maintained in DMEM medium (Invitrogen) containing 10 % FBS (Hyclone), 100 units/ml Penicillin, 100 ug/ml Streptomycin (Invitrogen), and 250 ug/ml Geneticin (Invitrogen) and 1 ug/ml Puromycin (Invitrogen) at 37C in 5% CO2. HEK 293 cells expressing CNG but without TSHR (parental cells) were used in concert to control for compounds signaling through endogenous receptors and targets of HEK 293 cells.
# (§9) NCGC Assay Protocol Summary:
# (§10) High Throughput Screening. Freshly passaged cells (TSHR or parental) were dispensed into 1536-well assay plates at 4 ul/well in DMEM containing phenol red (Invitrogen), 10% FCS (Hyclone), and 100 units/ml Penicillin, 100 ug/ml Streptomycin (Invitrogen) and incubated at 37 C with 5% CO2 for 20 to 36 hrs before the robotic screening. The screen was initiated by addition of 4 ul/well membrane potential dye containing 100 uM RO 20-1724 (Sigma Aldrich), followed by 60 min incubation at room temperature to allow for dye equilibration across the cell membrane. 23 nl/well compound or control was then added to the assay plates, which were incubated for additional 30 min before reading a Envision fluorescence plate reader (Perkin Elmer) in bottom-read mode for fluorescence intensity (emission at 590 nm).
# (§11) Keywords: Thyroid-stimulating hormone TSH, TSHR, TSHR agonist, quantitative high throughput screening, qHTS, HTS, probe identification, CNG, cAMP, cyclic nucleotide gated ion channel PubChem
# [2] = target: Thyrotropin receptor (Homo sapiens) (UniProt P16473); experiment: as above; conditions: HEK293-CNG-TSHR cells (CNG channel as cAMP sensor), membrane potential dye, cAMP; series mostly up to 57.1 µM
# From the text: as §1, §2, §3, §4, §5, §6, §7, §8, §9, §10, §11
# Potency is the fitted concentration of half-maximal effect.
# Thyrotropin receptor (Homo sapiens), sequence (P16473 whole entry, looked up): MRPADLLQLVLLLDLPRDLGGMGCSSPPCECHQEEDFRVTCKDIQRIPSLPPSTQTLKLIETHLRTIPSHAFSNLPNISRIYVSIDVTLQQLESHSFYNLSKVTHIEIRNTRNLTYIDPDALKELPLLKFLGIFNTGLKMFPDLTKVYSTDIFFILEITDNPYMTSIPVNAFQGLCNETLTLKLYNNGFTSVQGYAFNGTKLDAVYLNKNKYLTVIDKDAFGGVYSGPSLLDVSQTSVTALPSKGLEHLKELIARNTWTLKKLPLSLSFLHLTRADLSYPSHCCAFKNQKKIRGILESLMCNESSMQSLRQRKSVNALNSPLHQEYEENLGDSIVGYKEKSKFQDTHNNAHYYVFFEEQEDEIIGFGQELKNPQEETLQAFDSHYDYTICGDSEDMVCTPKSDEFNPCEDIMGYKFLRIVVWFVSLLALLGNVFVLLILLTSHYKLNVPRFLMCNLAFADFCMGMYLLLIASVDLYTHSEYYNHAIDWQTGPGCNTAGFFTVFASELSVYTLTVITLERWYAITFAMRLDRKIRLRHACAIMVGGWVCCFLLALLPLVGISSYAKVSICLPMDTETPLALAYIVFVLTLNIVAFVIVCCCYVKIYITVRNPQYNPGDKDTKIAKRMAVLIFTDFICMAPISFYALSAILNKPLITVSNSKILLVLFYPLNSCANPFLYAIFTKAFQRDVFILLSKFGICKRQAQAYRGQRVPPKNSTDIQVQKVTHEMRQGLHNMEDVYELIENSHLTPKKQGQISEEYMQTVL
Structure (SMILES),activation [1],Potency [2],activation [2]
Cc1cccc(NC(=O)CSC(N)=O)c1C,-24.7%,inactive,–
CC1CN(c2cc(=O)n(Cc3ccc(F)cc3)c(=O)[nH]2)CC(C)O1 (stereo unspecified),3.44%,inactive,–
Cc1c(S(=O)(=O)O)ccc(N=Nc2c(O)c(C(=O)O)cc3ccccc23)c1Cl,-23.8%,–,-9.34% [at 11.4 µM] (inactive)
COC(=O)C1(C)C=CCN1C(=O)c1ccccc1 (stereo unspecified),22%,inactive,–
Cn1cccc1C(=O)N1CCC[C@@]2(CCN(Cc3nccs3)C2)C1,1.41%,inactive,–
CN1CCc2nc(-c3ccccc3)c(-c3ccccc3)cc2C1,0.173%,–,2% [at 11.4 µM] (inactive)
CO[C@H]1COC(=O)[C@@H](C)NC(=O)C/C=C\[C@@H](C)[C@H](OC)COC(=O)C/C=C\[C@@H]1C,2.45%,–,-73.4% [at 11.4 µM] (inactive)
CN1CCN(Cc2nc3c(c(=O)n(C)c(=O)n3C)n2Cc2cccc3ccccc23)CC1,2.12%,inactive,–
CCCC(Cl)CCCC(Cl)CCC(Cl)CCC(Cl)CCC(Cl)CCCC(Cl)CCC (stereo unspecified),3.46%,inactive,–
CC(C)N(C(=O)Cn1c(SCC(=O)N2CCN(c3ccccc3)CC2)nc2ccccc21)C(C)C,11.2%,inactive,–
Cc1ccc2nc(CC(=O)c3ccc4ccccc4c3)c(=O)[nH]c2c1,22.3%,–,4.8% [at 11.4 µM] (inactive)
CCOC(=O)c1cccc(NC(=O)C2CCCN(S(=O)(=O)c3cnc[nH]3)C2)c1 (stereo unspecified),5.88%,inactive,–
Cc1cccc(Br)c1,15%,inactive,–
CO[C@H]1COC(=O)[C@@H](OCc2ccccc2)/C=C\[C@H](C)[C@@H](OC)COC(=O)[C@H](OCc2ccccc2)/C=C\[C@@H]1C,-2.98%,–,-1.59% [at 11.4 µM] (inactive)
COc1ccc(S(=O)(=O)Nc2ccc(S(=O)(=O)N3CCCCC3)cc2)cc1OC,-4.42%,inactive,–
COC(=O)C(C)Sc1ccc2nnc(-c3cccc(F)c3)n2n1 (stereo unspecified),2.29%,inactive,–
COC(=O)C1(Cc2ccccc2)C=C2C(=C(C)C(=O)C2C)CN1 (stereo unspecified),7.11%,inactive,–
O=C(O)c1cc(S(=O)(=O)N2CCCCCC2)c(Cl)cc1Cl,9.56%,–,12.9% [at 11.4 µM] (inactive)
CCCS(=O)(=O)N1CCCC(C(=O)NCc2ccco2)C1 (stereo unspecified),10.5%,inactive,–
O=C(CC1Nc2ccccc2NC1=O)Nc1ccccc1 (stereo unspecified),-1.43%,inactive,–
O=C(Cl)c1ccccc1[N+](=O)[O-],27%,inactive,–
O=C(O)COc1nsnc1N1CCOCC1,-10.1%,inactive,–
COC(=O)[C@@H]1CC[C@H](C)[C@@H](c2ccc(C)cc2)N1C(=O)c1ccc(/C=N\OC[C@@H](O)COCc2ccco2)cc1,44.4%,–,16.9% [at 11.4 µM] (inactive)
c1ccc(COc2nsnc2N2CCOCC2)cc1,27.1%,31.6 µM (active),–
O=C(CC(Cc1ccccc1)C(=O)O)NCCc1ccc2c(c1)OCO2 (stereo unspecified),9.45%,inactive,–
C=C(C)COc1ccc(-c2n[nH]c(C)c2-c2ccccc2OC)c(O)c1,8.35%,31.6 µM (active),–

Structure (SMILES),activation [1],Potency [2],activation [2]
Cc1ccc2nc(-c3ccccc3)cc(C(=O)O)c2c1,-5.12%,inactive,–
CC(C)CCn1c(CN(C)Cc2ccccc2)nc2c1c(=O)n(C)c(=O)n2C,3.87%,inactive,–
CC(c1ccccc1)n1c(NCCCn2ccnc2)nc2c1c(=O)[nH]c(=O)n2C (stereo unspecified),2.43%,inactive,–
CCCn1c(C)nc2c(NCCCCN(CC)CC)nc(C)nc21,4.8%,inactive,–
O=C(CN1C(=O)NC2(CCCCC2)C1=O)NCCC1=CCCCC1,3.28%,12.6 µM (active),–
CO[C@H]1COC(=O)[C@H](Cc2ccccc2)NC(=O)C/C=C\[C@@H](C)[C@H](OC)COC(=O)C/C=C\[C@@H]1C,25.1%,–,10.2% [at 11.4 µM] (inactive)
CCCCNc1nc2c(c(=O)[nH]c(=O)n2C)n1CCOc1ccccc1,0.873%,inactive,–
CC(C)CN1CCc2nc(-c3ccccc3)c3c(c2C1)COC(C)C3 (stereo unspecified),-2.08%,–,-2.84% [at 11.4 µM] (inactive)
CN1CCCc2cc(C#N)c(=O)[nH]c21,7.1%,–,4.78% [at 11.4 µM] (inactive)
COCc1cc(C)nc(Nc2cc(C)ccc2C)c1C#N,18.4%,inactive,–
COc1ncc2nc(-c3ccc(Cl)cc3)c(=O)n(C)c2n1,6.5%,inactive,–
O=C1[C@H]2[C@H]3[C@H](O)[C@H](O)C/C(=N/OCc4ccccc4)[C@H]3CC[C@@H]2C(=O)N1Cc1ccccc1,-2.25%,–,-22.5% [at 11.4 µM] (inactive)
Cc1ccc(S(=O)(=O)N2CCCC2C(=O)NCc2ccco2)cc1 (stereo unspecified),-0.0422%,12.6 µM (active),–
COC(=O)C1=C(C)N(Cc2ccccc2)C2=C3C(=O)N(c4ccccc4)C(=O)C3[C@@](O)(C(=O)OC)C(=O)N2C1c1ccccc1 (stereo partly specified),9.18% and 2.67%,–,-0.785% [at 11.4 µM] (inactive) and 7.43% [at 11.4 µM] (inactive)
O=C(O)CCC(=O)NCc1ccc2[nH]c3c(c2c1)CCCC3,-0.484%,inactive,–
CCC[C@@H]1C[C@@]1(CCC)C(NC(=O)c1ccc(-c2ccccc2)cc1)c1cccc(Cl)c1 (stereo partly specified),-2.94%,inactive,–
O=C(COc1cccc(-n2cnnn2)c1)NCCC1=CCCCC1,-0.416%,inactive,–
CC1(C)OC(C(O)(c2ccccc2)c2ccccc2)C(C(O)(c2ccccc2)c2ccccc2)O1 (stereo unspecified),25.8%,–,15.4% [at 11.4 µM] (inactive)
CCOC(=O)N/N=C1/C[C@@H](O)[C@@H](O)[C@@H]2[C@@H]3C(=O)N(CC)C(=O)[C@H]3CC[C@H]12,2.56%,–,5.56% [at 11.4 µM] (inactive)
Cc1ccc(C(=O)Nc2nnc(-c3ccncc3)s2)o1,-13.3%,inactive,–
C#CCC(C(=O)OC)(C(=O)OC)C(C[N+](=O)[O-])c1ccccc1 (stereo unspecified),-0.955%,–,7.7% [at 11.4 µM] (inactive)
COc1ccc(O)c(C=Nc2cc(C)on2)c1,-5.94%,inactive,–
CCCNC(=O)OC[C@@H]1O[C@H](c2ccccc2)C=C[C@@H]1Oc1ccc(OC)cc1,1.38%,–,1.94% [at 11.4 µM] (inactive)
COc1ccc(C2SCCN2S(=O)(=O)c2ccccc2)cc1OC (stereo unspecified),15.1%,31.6 µM (active),–
CN1CCN(Cc2c(O)ccc3c2oc(=O)c2ccccc23)CC1,13.2%,inactive,–
COc1ccccc1CN1CC2(CCN(S(=O)(=O)c3ccccc3)CC2)C1,7.71%,inactive,–

Structure (SMILES),activation [1],Potency [2],activation [2]
CC(C)(C)c1ccc(OC2C=CC(C#Cc3ccccc3)OC2CO)cc1 (stereo unspecified),12.6%,–,1.96% [at 11.4 µM] (inactive)
O=C(CCCn1c(=O)oc2ccccc21)Nc1cccnc1,-4.73%,inactive,–
O=C(CCn1c(=O)oc2ccccc21)Nc1ccon1,5.04%,inactive,–
COC(=O)c1ccc(/C=N\n2c(C)nnc2C)cc1,10.1%,inactive,–
CC(C)(C)[Si](OCC[C@@H]1C[C@@]1(C)[C@@H](NP(=O)(c1ccccc1)c1ccccc1)c1ccccc1)(c1ccccc1)c1ccccc1,13.3%,inactive,–
Cc1occc1C(=O)N1CCCc2ccccc21,23.6%,inactive,–
CNC(=O)c1c(NC(=O)c2ccc(S(=O)(=O)N3CCOCC3)cc2)sc2c1CCC2,0.0362%,inactive,–
Oc1ccc(Cl)cc1/C=N/c1nc2ccccc2[nH]1,6.32%,–,0.206% [at 11.4 µM] (inactive)
C=C(C)COc1ccc(-c2n[nH]c(C)c2-c2ccccc2)c(O)c1,17.3%,inactive,–
CCOC(=O)[C@]1(C(/C=C/c2ccco2)NC(=O)OC)CCCC1=O (stereo partly specified),0.322%,–,14% [at 11.4 µM] (inactive)
C[C@@H]1/C=C\CC(=O)OC[C@H]2O[C@@H](C=C[C@@H]2O)[C@H](C)/C=C\CC(=O)OC[C@H]2O[C@H]1C=C[C@@H]2O,-6.65%,–,-3.42% [at 11.4 µM] (inactive)
CC(C)c1ccc2c([Si](C)(C)C)c3c(nc2c1)-c1cccc(=O)n1C3,2.88%,inactive,–
COc1ccc(COC(=O)N/N=C2/C[C@@H](O)[C@@H](O)[C@@H]3[C@@H]4C(=O)N([C@@H](C)c5ccccc5)C(=O)[C@H]4CC[C@@H]23)cc1,-0.62%,–,0.427% [at 11.4 µM] (inactive)
CC(C)CO/N=C1/C[C@@H](O)[C@@H](O)[C@@H]2[C@@H]3C(=O)N(C[C@@H]4CCCO4)C(=O)[C@H]3CC[C@@H]12,4.27%,–,-4.09% [at 11.4 µM] (inactive)
Cc1ccc2c(c1)sc1ncc(NC(=O)c3ccccc3)c(=O)n12,11.7%,inactive,–
CC(C)(C)c1ccc(C(=O)NCCC(=O)NCc2ccco2)cc1,-0.34%,inactive,–
CCOc1ccccc1Oc1cn[nH]c1-c1ccc(OC)cc1O,7.48%,inactive,–
Cn1nc(-c2ccc(N3CCOCC3)c(NC(=O)c3ccccc3)c2)c2ccccc2c1=O,29.3%,25.1 µM (active),–
CC(=O)N1[C@H](C)C=C[C@]1(Cc1ccccc1)C(=O)NCc1ccccn1,7.85%,inactive,–
CCNC(=S)NCC,-3.45%,inactive,–
O=C(OCC(COC(=O)c1ccccc1)(COC(=O)c1ccccc1)COC(=O)c1ccccc1)c1ccccc1,20%,inactive,–
CCOC(=O)c1cnc(-n2nc(C)cc2C)nc1Nc1cccc(C(C)=O)c1,16.9%,inactive,–
Cc1cccc2c1N(CC(=O)OC(C)C)C(=O)C2=O,-9.41%,–,-2.45% [at 11.4 µM] (inactive)
O=C(c1ccccc1)c1ccc2nc(N3CCCCC3)c3nncn3c2c1,3.47%,inactive,–
C/C(CCN1CCc2nc(-c3ccccc3)c(-c3ccccc3)cc2C1)=N\O[C@@H](C)c1cn([C@@H]2COC[C@@H]2O)nn1,0.56%,–,6.46% [at 11.4 µM] (inactive)
CSc1ccc(Cl)c(C(=O)OCC(=O)N2CC(C)OC(C)C2)c1 (stereo unspecified),6.62%,inactive,–
